Out of some 360,000 compounds screened, about 2,400 (0.67%) were called active. The sample as a whole holds a higher share of actives than the screen did. A number with no mark means an inactive call. Cut-off read from the data, not from the text of the source: active = enhancement above about 30%; inactive = the rest.
What follows are compounds tested against Thyrotropin-releasing hormone receptor (Homo sapiens) (UniProt P34981) (assay: qHTS for Small Molecule Agonists and Allosteric Enhancers of Human TRH Receptor: Primary Screen for Enhancers). Settings: TRHR cells, fluo-8 calcium fluorescence, EC20 TRH enhancement; at 2 µM; hits give high values.
Thyrotropin-releasing hormone receptor (Homo sapiens), sequence (P34981 whole entry, looked up): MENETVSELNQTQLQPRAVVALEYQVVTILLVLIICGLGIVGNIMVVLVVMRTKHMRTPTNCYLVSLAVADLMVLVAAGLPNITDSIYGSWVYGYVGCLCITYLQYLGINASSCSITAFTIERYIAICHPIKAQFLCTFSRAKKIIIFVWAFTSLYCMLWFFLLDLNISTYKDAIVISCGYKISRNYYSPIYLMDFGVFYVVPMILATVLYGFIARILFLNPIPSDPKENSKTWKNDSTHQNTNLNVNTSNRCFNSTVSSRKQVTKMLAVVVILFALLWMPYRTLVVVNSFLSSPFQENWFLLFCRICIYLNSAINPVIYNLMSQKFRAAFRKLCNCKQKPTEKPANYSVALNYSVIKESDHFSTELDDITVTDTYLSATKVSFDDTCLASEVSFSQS
Excerpt: NIH Chemical Genomics Center [NCGC] NIH Molecular Libraries Probe Centers Network [MLPCN] MLPCN Grant: MH089816-01 Assay Submitter (PI): Marvin Gershengorn This project aims to identify small drug-like molecules that activate (agonists) the thyrotropin releasing hormone (TRH) receptor (TRHR) or enhance its TRH-stimulated activity (allosteric enhancers). TRHR, a drug-accessible cell surface receptor expressed in specific brain regions, and its ligand TRH have been implicated in several central nervous system disorders, including depression and anxiety. Small molecule TRHR agonists or allosteric enhancers that are metabolically stable and able to cross the blood-brain barrier might serve as probes to elucidate the roles of brain TRH receptors in animal models, and might be valuable as lead compounds for the development of drugs to treat patients with central nervous system disorders. Upon TRHR-Gq activation in TRHR cells, intracellular calcium is released from stores in the endoplasmic reticulum. […] This primary screen measures compound-induced enhancement of an EC20 stimulation of the receptor by its native ligand.
For the HTS assay freshly prepared cells are plated at a density of 2000/well in 3 ul of complete DMEM medium containing 10% serum in 1536-well plates and cultured over night at 37 C in a humidified incubator with 5% CO2. The next day, 2 ul of a no wash calcium dye (ABD Bioquest) was added to the cells and plates were incubated at room temperature for 1 hour. For the assay, assay plates were loaded into the FDSS kinetic plate reader. A 10 cycle (1 second/cycle) baseline measurement is taken and then the FDSS online 1536 pintool delivers 23 nl of compound library (as well as TRH controls) to the plate. The plate is measured for kinetically at 1 cycle/sec for 180 seconds and is considered to be the agonist portion of the assay (eg, compounds which activate a positive calcium response during this portion are flagged as potential agonists). Following the 180 second read, 1 ul of either an EC20 (positive modulation assay) is delivered by an onboard pipette head. Measurements are taken kinetically for an additional 180 seconds. TRHR FDSS Screening Protocol 1. Reagent, 3 uL 2000 cells/well 1536 TC treated Black plate in media containing 10% FCS 2. Time, 18 hours, 33.5C 5% CO2 (cells grown at 37C) 3. Reagent, 2 uL ABD fluo-8 Ca dye 4. Time, 30 min-1.5hrs hours, Room temp (6 plates/batch) 5. Detector, EX 480/EM 530C, FDSS 10 cycles baseline (1sec/cycle) 6. Compound, 23 nL of stock solution from library 7. Detector, EX 480/EM 530C, FDSS 230 cycles (1sec/cycle) Agonist mode 8. Compound, 1 ul EC20 of TRH made up in HEPES HBSS, 10 nM final 9. Detector, EX 480/EM 530C, FDSS 100 cycles (1sec/cycle) Potentiator mode
Note: 0% is about no effect.

SMILES	enhancement
COc1ccc(CNCCc2c[nH]c3ccccc23)cc1OC	8.12%
C[N+]1(C)CCOC(O)(c2ccc(-c3ccc(C4(O)C[N+](C)(C)CCO4)cc3)cc2)C1 (stereo not given)	36.7% (active)
CC(C)Oc1cccc(C(=O)C2CCCN(C3CCOCC3)C2)c1 (stereo not given)	5.95%
Cc1cccc(Cn2cccc(C(=O)Nc3ccc4c(c3)OCCO4)c2=O)c1	-1%
CC(C)(C)c1ccc(OC(=O)N2CCCCC2)cc1	2.54%
Cc1ccc(-n2c(/C=C/c3cccc(C(F)(F)F)c3)nc3ccccc3c2=O)cc1	-5.54%
CCOP(=S)(OCC)C(O)CCCCCn1c(=O)c(F)cn(C2CCCO2)c1=O (stereo not given)	31.8% (active)
CCC(C)n1c(O)c(/C=N/Nc2nc3c(c(=O)n(C)c(=O)n3C)n2C)c(=O)[nH]c1=S (stereo not given)	-2.9%
C/C(CCc1c[nH]c2ccccc12)=N\O	30.5% (active)
O=C(c1cc(S(=O)(=O)N2CCOCC2)ccc1F)N1CCC2(CC1)OCCO2	5.79%
CC(C)c1ccc(OCC(=O)N2CCN(C)CC2)c(Br)c1	-3.04%
CC(C)N(CC#CCC1(O)c2ccccc2-c2ccccc21)C(C)C	-0.877%
CCC/C(=N\O)c1c[nH]c2ccccc12	-0.263%
O=C(OCCN1CCOCC1)C1(c2ccccc2)CCCC1	-3.33%
Cc1ccc(-c2nc3ccccc3c(=O)n2-c2ccc(Br)cn2)cc1	3.56%
